The results in this text go back to PubChem BioAssay (NCATS).

Unmarked numbers belong to inactive results. Results filed as inconclusive are left out. The source made the active and inactive calls. Unless noted, calls come from the whole dose curve; as a rule, active = well fitted curve in either direction with a large enough effect (not every such curve was filed as active); inconclusive = small, poorly fitted or top-dose-only effect, or another doubt; inactive = flat fitted curve, though single readings scatter. Bounds are passed on as bounds.

Assay [1] addresses Lysosomal acid glucosylceramidase (Homo sapiens) (UniProt P04062). The assay can be described thus: Glucocerebrosidase-p2 (AID 348; in the data active = potency below about 10 µM; note: potency is the fitted concentration of half-maximal effect). Particulars: purified GBA, blue fluorogenic substrate, 40 min. An outline of the steps:
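Normal human glucocerebrosidase (0.2 nM) with blue fluorogenic substrate (80 uM final) in citrate/phosphate pH 5.9 with 10mM sodium taurocholate, 0.01% tween-20; 40 min RT, NaOH/glycine stop; fluorescence Ex 365/Em 440; AC50 from a titration from 0.6 nM upwards.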

A short description of assay [2]: AP1 Signaling Pathway (AID 357).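 Note: ME-180 reporter cells stimulated with EGF at its EC50 level; % is set by controls: 0 for no effect and ±100 for the full control effect.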 The following applies: ME-180 AP-1-bla reporter, EGF-induced, beta-lactamase ratio, 5 h; at 7.69 µM (top of the series) unless noted. Summed up: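 Modulation of EGF-driven AP-1 transcription was assessed with a beta-lactamase reporter in ME-180 cells. Compound and EC50 EGF were co-incubated 5 hours at 37 °C before 2.5-hour CCF4 loading at room temperature and dual-emission reading.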

Assay [3] concerns the target Cytochrome P450 1A2 (Homo sapiens) (UniProt P05177). The assay can be described thus: p450-cyp1a2 (AID 410; calls by dose curve; note: potency is the fitted concentration of half-maximal effect;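 for activity change, negative = inhibition: -100% = full effect of reference inhibitor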). The following applies: recombinant CYP1A2, luciferin-ME demethylation, luminescence; series mostly up to 57 µM. An outline of the steps: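 Luminescent demethylation readout: Luciferin-ME (100uM, equal to Km) turned over by 20nM CYP1A2 for 60 min at room temperature after NADPH regeneration addition, following 10 min compound preincubation. Normalization used 57 uM furafylline as full inhibition.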

A short description of assay [4]: NFAT Signaling Pathway (AID 444).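 Note: carbachol stimulus at about its EC50 of 1 µM final; % is set by controls: 0 for no effect and ±100 for the full control effect.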 The following applies: Jurkat NFAT-bla M1, carbachol, beta-lactamase ratio, 5 h; at 7.69 µM (top of the series) unless noted. Summed up:
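Read-out: CCF4 FRET ratio (460 nm/530 nm) after 1 h RT dye loading, used for %activity and AC50 from titration series. Cells: Jurkat NFAT-β-lactamase/M1 line, treated with compound plus 1 uM carbachol for 5 h, 37 °C.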

A short description of assay [5]: Stat Signaling Pathway (AID 446).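 Note: ME-180 cervical cancer cells given 40 pM IL-6 alongside compound; SIE-controlled beta-lactamase reporter measured as 460/530 nm FRET emission ratio; % is set by controls: 0 for no effect and ±100 for the full control effect.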 The following applies: ME-180 (cervical carcinoma) SIE beta-lactamase reporter, IL-6 stimulated, 5 h; at 7.69 µM (top of the series) unless noted. An outline of the steps:
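Overnight-plated ME-180 cells bearing a STAT Inducible Element beta-lactamase reporter; 5 h co-exposure to compound and 40 pM IL-6; values normalized to 300 pM IL-6 and 125 nM JAK inhibitor controls.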

In assay [6] the target is Glucocorticoid receptor (Homo sapiens) (UniProt P04150). The assay can be described thus: GR-EFC Redistribution (AID 451; calls by dose curve; note: potency is the fitted concentration of half-maximal effect). Particulars: CHO-K1 GR-EFC translocation, beta-gal luminescence, 2 h. An outline of the steps:
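Translocation of GR-ED fusion to nuclear EA restores b-gal, read by luminescence after 1 h room-temperature detection. Engineered CHO-K1 biosensor cells, 1,000/well, exposed 2 h at 37 C to titrations up to 46 uM final.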

Assay [7] addresses Mitogen-activated protein kinase 10 (Mus musculus) (UniProt Q61831). The assay can be described thus: JNK3 AlphaScreen Assay (AID 530).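 Note: kinase came from lysate of stimulated human HepG2 cells; signal reports phosphorylation of biotinylated GST-cJun 1-79 at Ser73 with 10 µM ATP; % is set by controls: 0 for no effect and ±100 for the full control effect.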 Particulars: JNK3 lysate, c-Jun phosphorylation; series mostly up to 57.1 µM. An outline of the steps: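 qHTS titrations with 15 min compound pre-incubation before adding ATP (10 uM final). Read-out: AlphaScreen of Ser73-phosphorylated biotin-GST-cJun using HepG2 lysate JNK3 activated by IL-1β and TNFα.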
On the technique in general: Alpha assays give light when donor and acceptor beads are brought close together.

The target of assay [8] is 3',5'-cyclic-AMP phosphodiesterase 4B (Homo sapiens) (UniProt Q07343). Description: qHTS Assay for Inhibitors of PDE-IV (AID 607; active = well fitted activation curve with a large enough effect in the main read-out, with a control signal flat, not every such curve was filed as active; note: % of control where 0% means no effect). Particulars: HEK293 ACTOne CNG channel cells, membrane potential fluorescence; series mostly up to 22.9 µM. Summed up: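 Live HEK293 cells with a modified cyclic nucleotide-gated (CNG) channel report intracellular cAMP via membrane-potential dye fluorescence (ex 535/em 590 nm). Endogenous PDE-IV was targeted. Compounds were tested at up to 22.9 uM final; RO 20-1724 100 uM served as control.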
Sequence of 3',5'-cyclic-AMP phosphodiesterase 4B (Homo sapiens) (Q07343 whole entry, looked up): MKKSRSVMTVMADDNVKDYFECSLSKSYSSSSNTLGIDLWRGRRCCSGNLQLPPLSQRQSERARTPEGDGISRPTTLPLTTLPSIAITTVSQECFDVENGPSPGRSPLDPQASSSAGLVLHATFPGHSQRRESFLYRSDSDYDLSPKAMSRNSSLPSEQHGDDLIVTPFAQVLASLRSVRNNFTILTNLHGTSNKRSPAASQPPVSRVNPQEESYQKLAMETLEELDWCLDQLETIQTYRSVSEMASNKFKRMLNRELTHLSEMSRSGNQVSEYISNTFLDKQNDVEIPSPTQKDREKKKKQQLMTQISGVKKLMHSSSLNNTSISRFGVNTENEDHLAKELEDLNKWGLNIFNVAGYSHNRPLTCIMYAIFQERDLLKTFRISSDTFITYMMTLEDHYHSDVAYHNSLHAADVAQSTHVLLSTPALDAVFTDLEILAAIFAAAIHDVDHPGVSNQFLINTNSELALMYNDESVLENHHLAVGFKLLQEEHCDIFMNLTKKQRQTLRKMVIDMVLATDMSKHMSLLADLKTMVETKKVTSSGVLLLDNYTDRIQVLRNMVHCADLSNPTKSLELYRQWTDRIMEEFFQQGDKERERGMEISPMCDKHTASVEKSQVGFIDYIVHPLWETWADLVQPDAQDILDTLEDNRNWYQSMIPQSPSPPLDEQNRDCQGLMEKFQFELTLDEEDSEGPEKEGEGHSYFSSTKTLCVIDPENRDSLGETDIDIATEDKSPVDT

Assay [9] is described as follows: Primary qHTS for small molecule stabilizers of the endoplasmic reticulum resident proteome: Secreted ER Calcium Modulated Protein (SERCaMP) assay (AID 1508630; active = well fitted curve in the direction sought with a large enough effect; an effect the other way counts as inactive or inconclusive; note: % is set by controls: 0 for no effect and ±100 for the full control effect). Particulars: SH-SY5Y GLuc-SERCaMP (Gaussia luciferase released on ER calcium loss) secretion, thapsigargin, luminescence; series mostly up to 38.4 µM. An outline of the steps:
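The SH-SY5Y reporter protocol was run at 3 concentrations up to 38.3 uM (primary) or 11 concentrations (follow-up): 16 h compound, 100 nM thapsigargin for 4 h, then extracellular luciferase luminescence.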
(In qHTS, concentration-response curves come from the screen itself.)

Assay [10] addresses Cytochrome P450 3A4 (Homo sapiens) (UniProt P08684). Description: qHTS Assay for Inhibitors and Substrates of Cytochrome P450 3A4 (AID 884; active = well fitted curve in the direction sought with a large enough effect; an effect the other way counts as inactive or inconclusive; note: potency is the fitted concentration of half-maximal effect; nearly all actives have a fitted effect of over 50% in size). The following applies: recombinant CYP3A4, Luciferin-PPXE luminescence; series mostly up to 57.1 µM. An outline of the steps:
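Luminescent readout of luciferin produced by CYP3A4 (20 nM) dealkylation of Luciferin-PPXE, 25 uM (its KM). NADPH-driven reaction ran 60 min at RT after 10 min compound preincubation; data scaled to 57 uM ketoconazole as 100% inhibition.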

The target is the same in assay [11]. The assay can be described thus: qHTS Assay for Activators of Cytochrome P450 3A4 (AID 885; active = well fitted curve in the direction sought with a large enough effect; an effect the other way counts as inactive or inconclusive; note: nearly all actives have a fitted effect of over 65% in size). Particulars: recombinant CYP3A4, Luciferin-PPXE luminescence, 60 min; series mostly up to 57.1 µM. An outline of the steps: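 Using 20nM recombinant human CYP3A4 in potassium phosphate (200mM), substrate Luciferin-PPXE at 25uM, luminescent luciferin detection followed a 60-min RT NADPH reaction; data scaled to 57 uM ketoconazole.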

Sequence of Cytochrome P450 1A2 (Homo sapiens) (P05177 whole entry, looked up): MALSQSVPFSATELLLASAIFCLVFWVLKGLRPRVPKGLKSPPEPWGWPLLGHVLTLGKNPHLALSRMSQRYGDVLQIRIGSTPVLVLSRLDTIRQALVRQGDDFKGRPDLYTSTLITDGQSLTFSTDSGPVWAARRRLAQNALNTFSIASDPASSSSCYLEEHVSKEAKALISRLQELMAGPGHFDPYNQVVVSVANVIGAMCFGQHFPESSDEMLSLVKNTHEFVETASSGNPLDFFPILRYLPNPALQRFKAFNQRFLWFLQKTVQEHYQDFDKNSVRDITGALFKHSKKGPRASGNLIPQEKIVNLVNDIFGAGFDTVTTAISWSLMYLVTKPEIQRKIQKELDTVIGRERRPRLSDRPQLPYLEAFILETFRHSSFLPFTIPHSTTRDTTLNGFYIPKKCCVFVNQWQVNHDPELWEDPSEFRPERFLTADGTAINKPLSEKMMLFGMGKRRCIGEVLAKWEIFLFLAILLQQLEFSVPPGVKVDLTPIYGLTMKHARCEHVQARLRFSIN
Sequence of Lysosomal acid glucosylceramidase (Homo sapiens) (P04062 whole entry, looked up): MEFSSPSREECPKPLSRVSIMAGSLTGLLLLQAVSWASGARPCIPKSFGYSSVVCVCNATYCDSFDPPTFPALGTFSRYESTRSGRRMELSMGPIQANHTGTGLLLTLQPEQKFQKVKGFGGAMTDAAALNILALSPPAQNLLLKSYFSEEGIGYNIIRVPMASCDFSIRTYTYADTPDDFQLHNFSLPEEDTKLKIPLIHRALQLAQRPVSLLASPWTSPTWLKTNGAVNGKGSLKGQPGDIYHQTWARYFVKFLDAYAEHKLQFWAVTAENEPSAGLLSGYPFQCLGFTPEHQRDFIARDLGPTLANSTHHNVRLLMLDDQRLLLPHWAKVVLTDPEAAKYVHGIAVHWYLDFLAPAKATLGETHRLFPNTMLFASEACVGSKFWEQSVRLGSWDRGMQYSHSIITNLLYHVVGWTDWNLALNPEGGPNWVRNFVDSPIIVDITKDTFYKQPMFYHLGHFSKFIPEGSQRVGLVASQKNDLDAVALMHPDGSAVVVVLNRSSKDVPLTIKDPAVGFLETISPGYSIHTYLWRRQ
Sequence of Glucocorticoid receptor (Homo sapiens) (P04150 whole entry, looked up, the tested form may be a part): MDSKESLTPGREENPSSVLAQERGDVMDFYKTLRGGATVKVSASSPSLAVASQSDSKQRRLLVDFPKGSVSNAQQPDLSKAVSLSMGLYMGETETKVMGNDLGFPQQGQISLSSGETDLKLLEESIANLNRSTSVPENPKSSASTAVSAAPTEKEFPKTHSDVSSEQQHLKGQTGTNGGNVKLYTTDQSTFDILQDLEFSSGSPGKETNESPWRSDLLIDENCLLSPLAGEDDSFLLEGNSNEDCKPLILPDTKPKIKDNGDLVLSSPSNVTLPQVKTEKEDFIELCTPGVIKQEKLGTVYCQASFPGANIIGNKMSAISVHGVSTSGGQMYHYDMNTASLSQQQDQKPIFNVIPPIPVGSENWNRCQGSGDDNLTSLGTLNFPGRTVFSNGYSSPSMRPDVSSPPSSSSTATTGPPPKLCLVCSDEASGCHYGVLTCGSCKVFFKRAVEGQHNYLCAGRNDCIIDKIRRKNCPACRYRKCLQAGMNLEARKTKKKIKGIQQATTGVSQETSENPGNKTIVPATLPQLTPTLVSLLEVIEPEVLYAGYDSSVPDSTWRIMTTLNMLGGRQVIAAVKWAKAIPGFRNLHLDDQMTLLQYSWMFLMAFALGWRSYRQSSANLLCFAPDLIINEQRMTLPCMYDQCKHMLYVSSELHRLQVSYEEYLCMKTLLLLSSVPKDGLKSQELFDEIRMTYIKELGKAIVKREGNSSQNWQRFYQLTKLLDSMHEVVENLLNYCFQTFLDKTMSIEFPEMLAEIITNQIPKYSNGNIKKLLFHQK
Sequence of Cytochrome P450 3A4 (Homo sapiens) (P08684 whole entry, looked up): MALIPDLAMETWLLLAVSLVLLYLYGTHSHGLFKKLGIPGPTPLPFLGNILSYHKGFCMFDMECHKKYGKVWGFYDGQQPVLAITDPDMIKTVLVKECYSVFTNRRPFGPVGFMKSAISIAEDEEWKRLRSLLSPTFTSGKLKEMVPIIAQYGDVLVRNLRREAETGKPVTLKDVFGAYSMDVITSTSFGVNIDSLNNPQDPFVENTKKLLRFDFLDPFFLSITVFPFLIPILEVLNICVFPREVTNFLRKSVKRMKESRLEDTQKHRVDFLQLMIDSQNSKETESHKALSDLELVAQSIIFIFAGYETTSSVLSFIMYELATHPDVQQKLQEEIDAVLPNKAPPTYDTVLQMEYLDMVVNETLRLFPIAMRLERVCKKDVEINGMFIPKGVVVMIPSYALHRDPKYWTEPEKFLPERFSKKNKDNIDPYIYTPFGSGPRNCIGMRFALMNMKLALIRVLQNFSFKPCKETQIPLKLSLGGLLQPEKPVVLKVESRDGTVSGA

Consider `COCC(=O)N1CCC2(CCCN(Cc3nccs3)C2)CC1`, for which the Potency in assay [1] is above 11.4 µM; in [6], above 46 µM. The activity change, negative = inhibition in assay [2] was -21.8%; in assay [4], -25.4%. For the same compound, the Potency result in [3], in assay [7] and in [8] was “inactive” throughout. In addition, the activity, negative = inhibition in [5] is -1.77%. In addition, in assay [9], the outcome was inactive.
For the compound `COCC(=O)N1CCC2(CCCN(C(=O)Nc3ccccc3)C2)CC1`, the Potency is above 11.4 µM in assay [1] and above 46 µM in assay [6]. The activity change, negative = inhibition is -1.58% in assay [2] and 13.8% in [4]. For the same compound, the Potency result in [3], in assay [7] and in assay [8] was “inactive” in each case. Also, the activity, negative = inhibition in assay [5] is 3.14%. In assay [9], the outcome was inactive.
In the case of `CC(=O)N1CCC2(CC1)CCN(c1cccc(-c3ccccc3)c1)CC2`, the Potency in assay [1] is above 11.4 µM; in [3], 3.98 µM (active); in assay [6] it was above 46 µM. For the same compound, the figures for the activity change, negative = inhibition in assay [2] and in [4] were -13.2% and 16.7%, respectively. In addition, the activity, negative = inhibition in assay [5] is 18.6%. For the same compound, the Potency result in assay [7] and in [8] was “inactive” in each case. In addition, in assay [9], the result was inactive.
As to `COc1ccc(NC(=O)N2CC3(CCN(C(=O)c4cnccn4)CC3)C2)cc1`, the Potency is above 11.4 µM in [1] and above 46 µM in assay [6]. Further, the activity change, negative = inhibition was 0.0652% in assay [2] and 15.4% in assay [4]. The Potency entry in [3], in assay [7] and in assay [8] was “inactive” each time. The activity, negative = inhibition in assay [5] was 4.6%. The outcome in assay [9] was inactive.
For the compound `CS(=O)(=O)N1CCC[C@@]2(CCN(c3ncccn3)C2)C1`, the Potency in [1] is above 11.4 µM; in [6] it was above 46 µM. Further, the activity change, negative = inhibition was -9.3% in assay [2] and 16.2% in assay [4]. Besides, the Potency entry in assay [3], in [7] and in assay [8] was “inactive” throughout. In addition, the activity, negative = inhibition in assay [5] is -19.8%. For the same compound, in assay [9], the outcome was inactive.
For the compound `COC(=O)N1CCC2(CC1)CN(C(=O)Nc1ccc(OC)cc1)C2`, the results for the Potency in [1] and in assay [6] were above 11.4 µM and above 46 µM, respectively. The activity change, negative = inhibition in assay [2] was -27.1%; in assay [4], 14.1%. For the same compound, the Potency result in assay [3], in assay [7] and in assay [8] was “inactive” each time. In assay [5], the activity, negative = inhibition was -0.967%. The outcome in assay [9] was inactive.
On to `O=C(c1ccncc1)N1CCC[C@@]2(CCN(c3ccccc3)C2)C1`, for which the Potency in [1] is above 11.4 µM; in assay [6], above 46 µM; in [10], 3.16 µM (active). Further, the activity change, negative = inhibition is -9.5% in assay [2] and -16.6% in [4]. Besides, the Potency result in assay [3], in [7], in [8] and in assay [11] was “inactive” in each case. For the same compound, in assay [5], the activity, negative = inhibition was 3.29%. Further, in assay [9], the result was inactive.
Consider `CS(=O)(=O)N1CCC2(CCCN(c3ncccn3)C2)CC1`, for which the Potency in assay [1] is above 11.4 µM; in assay [3] it was 15.8 µM (active); in [6], above 46 µM. Also, the activity change, negative = inhibition in assay [2] is 1.67%; in assay [4], 2.98%. In addition, the activity, negative = inhibition in assay [5] is -8.29%. The Potency entry in assay [7] and in assay [8] was “inactive” throughout. In addition, the result in [9] was inactive.
For `CC(=O)N1CCC2(CC1)CCN(c1ccccn1)CC2`, the Potency in assay [1] was above 11.4 µM; in assay [6] it was above 46 µM. Also, the activity change, negative = inhibition in assay [2] was 1.64%; in assay [4] it was -29.8%. In addition, the Potency result in assay [3], in assay [7] and in [8] was “inactive” throughout. Moreover, the activity, negative = inhibition in assay [5] is 6.98%. For the same compound, the result in assay [9] was inactive.
